# Results reported in PubChem BioAssay (NCI).
# About 83,000 compounds went through this panel and 20% of them were active in at least one assay; those are over-represented in the sample as a whole.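 48-hour exposure, single concentration, 96-well plates; percent growth endpoint where 0 means no net growth. Active: below 10.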 Active and inactive are the calls of the source.
# Tested on: HCC-2998 colon
# Assay: NCI-60 one-dose screen, 48 h (100 = growth as untreated, 0 = no growth, -100 = all killed)
# Conditions: 10 µM
row,Structure (SMILES),growth
1,COc1ccc2nc(Cl)c(Cn3nnc(Cc4ccccc4)n3)cc2c1,59% (inactive)
2,C=C/C(C)=C/C[C@]1(C)[C@H](C)[C@@H](OC(=O)CCC)[C@H](O)[C@@]23C(=C[C@H](OC)C[C@@H]12)[C@@H](OC(=O)CCC)O[C@H]3OC(C)=O,-80.7% (active)
3,COc1ccc(-c2cc(-c3cc(OC)ccc3OC)nc(N)c2C#N)cc1,76.6% (inactive)
4,COc1cc2c3c(n(C4CCN(C)CC4)c(=O)c2cc1OC)-c1cc2c(cc1C3=O)OCO2,66.3% (inactive)
5,COc1cc(-c2ccc[nH]2)[nH]c1/C=C1\N=C(C)C(C(=O)NC(C)C)=C1C,21.2% (inactive)
6,COc1ccc(-c2nn(-c3cccc(Cl)c3)cc2C=C(C#N)C#N)cc1,8.75% (active)
7,Fc1ccc2[nH]cc(-c3nc(-c4ccsc4)cs3)c2c1,105% (inactive)
8,CCn1c2ccc(O)cc2c2c(C)c3c[n+](C)ccc3c(C)c21,35.1% (inactive)
9,CC[C@H]1OC(=O)[C@H](C)[C@@H](O[C@H]2C[C@@](C)(OC)[C@@H](O)[C@H](C)O2)[C@H](C)[C@@H](O[C@@H]2O[C@H](C)C[C@H](N(C)C)[C@H]2O)[C@](C)(OC)C/C(C)=C2/O[C@@]1(C)C=C2C,-85.8% (active)
10,N#Cc1c(-c2ccc(Cl)cc2)cc(-c2cc(O)ccc2O)nc1N,52.7% (inactive)
11,COc1cc2c3c(n([C@@H]4CCOC4)c(=O)c2cc1OC)-c1cc2c(cc1C3=O)OCO2,70.9% (inactive)
12,COc1ccc(-c2cc(-c3ccccc3)nc(SCCCCCCC(=O)NO)n2)cc1,79.4% (inactive)
13,COc1ccc(-c2nn(-c3cccc(Cl)c3)cc2-c2c(C#N)c(=O)n3[nH]c(-c4ccccc4)nc3c2C#N)cc1,108% (inactive)
14,Clc1nc2ccccc2cc1Cn1nnc(Cc2ccccc2)n1,81.3% (inactive)
15,CN1CCc2c(sc3nc4n(-c5ccc(Cl)cc5)cnn4c(=O)c23)C1,104% (inactive)
16,O=C(CCCCNC(=O)c1nc(-c2ccccc2)n(-c2ccccc2)n1)NO,94.4% (inactive)
17,Cc1c2cnccc2c(C)c2c1c1cc(O)ccc1n2C(C)C,20.8% (inactive)
18,CC(C)(C)OC(=O)CN1CCc2c(sc3ncnc(N/N=C/c4cccc5ccccc45)c23)C1,44.1% (inactive)

row,Structure (SMILES),growth
1,Nc1nc(-c2cccnc2)nc2c1sc(=S)n2-c1ccccc1,105% (inactive)
2,CC(C)(C)OC(=O)N1CCc2c(sc3ncnc(N/N=C/c4cccc(Br)c4)c23)C1,42.6% (inactive)
3,O=C(CCCSc1nc(-c2ccc(Cl)cc2)cc(-c2ccc(Cl)cc2)n1)NO,7.09% (active)
4,CN1CCc2c(sc3nc4n(-c5ccc(Cl)cc5)c(=O)[nH]n4c(=O)c23)C1,102% (inactive)
5,CCNc1nc(C(F)(F)F)nc2c1sc(=S)n2-c1ccccc1,115% (inactive)
6,IC(I)I,98% (inactive)
7,Cc1cc(NC(=O)c2ccc(C)c(Nc3nccc(-c4cccnc4)n3)c2)cc(-n2cnc(C)c2)c1,70.8% (inactive)
8,c1cncc(-c2csc(-c3c[nH]c4ccccc34)n2)c1,107% (inactive)
9,Cc1ccc(C2=NN(c3ccc(S(C)(=O)=O)cc3)C(=O)CC2)cc1,47.2% (inactive)
10,CCc1ccc(C2=NN(c3ccc(S(C)(=O)=O)cc3)C(=O)CC2)cc1,46.6% (inactive)
11,COc1ccc(-c2nn(-c3cccc(Cl)c3)cc2/C=C2\NC(=S)N(c3ccc(Cl)cc3)C2=O)cc1,23.2% (inactive)
12,COc1ccc(-c2nn(-c3cccc(Cl)c3)cc2-c2c(C#N)c(=O)n3[nH]c(-c4ccc(C)cc4)nc3c2C#N)cc1,52.2% (inactive)
13,c1cnc2[nH]cc(-c3nc(-c4ccsc4)cs3)c2c1,115% (inactive)
14,O=C1NC(=O)c2c(CCCSc3nc4ccccc4c(=O)n3CCc3ccccc3)cccc21,91.9% (inactive)
15,CCOC(=O)c1sc2ncnc(Nc3ccc4c(cnn4C(=O)Nc4ccc(C)c(Cl)c4)c3)c2c1C,94.1% (inactive)
16,Nc1ccccc1NC(=O)c1ccc(CCCC(=O)Nc2ccc(C3CC3N)cc2)cc1 (stereo unspecified),19.5% (inactive)
17,Cc1c(O)c(=O)ccn1C1CCC(CC2CCC(n3ccc(=O)c(O)c3C)CC2)CC1 (stereo unspecified),55.6% (inactive)
18,Cc1c2cnccc2c(C)c2c1oc1ccccc12,84.9% (inactive)
